Assay in all cases: DAPPL (digital affinity profiling via proximity ligation, sequencing); 10 mM Tris-HCl pH 7.5, 50 mM NaCl, 1 mM DTT, 4% glycerol, room temperature, 30 min; GST-TFs on glutathione beads, 16-mer random dsDNA library, 0.1% formaldehyde crosslink after washing; high values mean tight binding
One assay deals with T1, FEV (Homo sapiens, UniProt Q99581 1-238).
T1 sequence: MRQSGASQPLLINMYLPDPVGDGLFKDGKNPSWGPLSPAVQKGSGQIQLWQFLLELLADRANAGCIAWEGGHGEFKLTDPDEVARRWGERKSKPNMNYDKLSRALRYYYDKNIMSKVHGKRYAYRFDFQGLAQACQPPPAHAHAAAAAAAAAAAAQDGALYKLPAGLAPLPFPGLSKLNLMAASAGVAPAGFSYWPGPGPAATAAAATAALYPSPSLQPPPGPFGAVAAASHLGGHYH
The settings on record: protein: recombinant; tags: N-terminal GST; dsDNA, one strand shown. The procedure, abridged: (§1)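 Human transcription factors were made in yeast as GST fusions, captured on glutathione beads and barcoded with DNA. With a tag-only sample included, the pool was incubated with 200 nmole of a random double-stranded 16-mer DNA library in Tris/NaCl/DTT/glycerol buffer at room temperature for 30 min, then crosslinked with 0.1% formaldehyde after washing, ligated by proximity, amplified and sequenced. For binding signal, each hexamer's read frequency for a factor is divided by its frequency for the tag-only sample.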

A further assay has as its target ETV5 (Homo sapiens, UniProt P41161 1-510). To be noted: protein: recombinant; tags: N-terminal GST; dsDNA, one strand shown. Put shortly:
as §1

In another assay the target is HSF1 (Homo sapiens, UniProt Q00613 1-529). To be noted: protein: recombinant; tags: N-terminal GST; chain copies: 3; dsDNA, one strand shown. Put shortly: as §1
Sequence of HSF1 (Q00613 whole entry): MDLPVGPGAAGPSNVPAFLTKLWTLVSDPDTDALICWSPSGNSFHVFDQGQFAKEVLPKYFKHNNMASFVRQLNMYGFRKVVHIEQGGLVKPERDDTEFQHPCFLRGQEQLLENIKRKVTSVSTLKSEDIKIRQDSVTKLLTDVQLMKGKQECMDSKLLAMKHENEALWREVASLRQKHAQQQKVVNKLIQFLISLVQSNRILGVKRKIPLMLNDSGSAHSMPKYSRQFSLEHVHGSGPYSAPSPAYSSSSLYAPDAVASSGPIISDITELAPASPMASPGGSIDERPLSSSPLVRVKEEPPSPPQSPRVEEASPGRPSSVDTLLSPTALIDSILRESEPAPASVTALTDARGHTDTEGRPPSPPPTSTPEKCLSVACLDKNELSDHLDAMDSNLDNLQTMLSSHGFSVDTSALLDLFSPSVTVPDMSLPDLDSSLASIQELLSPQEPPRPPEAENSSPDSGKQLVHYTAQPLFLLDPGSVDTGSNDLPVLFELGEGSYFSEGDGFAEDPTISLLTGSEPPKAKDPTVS
Another assay has as its target T2, SPIC (Homo sapiens, UniProt Q8N5J4 1-248).
T2 sequence: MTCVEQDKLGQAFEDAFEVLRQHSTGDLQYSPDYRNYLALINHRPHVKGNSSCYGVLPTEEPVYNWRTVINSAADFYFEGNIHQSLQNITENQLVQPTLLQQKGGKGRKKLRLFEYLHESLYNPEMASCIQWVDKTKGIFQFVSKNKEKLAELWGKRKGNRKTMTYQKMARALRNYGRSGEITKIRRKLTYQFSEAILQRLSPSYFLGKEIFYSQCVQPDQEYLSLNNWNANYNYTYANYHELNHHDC
To be noted: protein: recombinant; tags: N-terminal GST; dsDNA, one strand shown. The procedure, abridged:
as §1

In another assay the target is ELF4 (Homo sapiens, UniProt Q99607 1-663). The settings on record: protein: recombinant; tags: N-terminal GST; dsDNA, one strand shown. The procedure, abridged: as §1
Sequence of ELF4 (Q99607 whole entry): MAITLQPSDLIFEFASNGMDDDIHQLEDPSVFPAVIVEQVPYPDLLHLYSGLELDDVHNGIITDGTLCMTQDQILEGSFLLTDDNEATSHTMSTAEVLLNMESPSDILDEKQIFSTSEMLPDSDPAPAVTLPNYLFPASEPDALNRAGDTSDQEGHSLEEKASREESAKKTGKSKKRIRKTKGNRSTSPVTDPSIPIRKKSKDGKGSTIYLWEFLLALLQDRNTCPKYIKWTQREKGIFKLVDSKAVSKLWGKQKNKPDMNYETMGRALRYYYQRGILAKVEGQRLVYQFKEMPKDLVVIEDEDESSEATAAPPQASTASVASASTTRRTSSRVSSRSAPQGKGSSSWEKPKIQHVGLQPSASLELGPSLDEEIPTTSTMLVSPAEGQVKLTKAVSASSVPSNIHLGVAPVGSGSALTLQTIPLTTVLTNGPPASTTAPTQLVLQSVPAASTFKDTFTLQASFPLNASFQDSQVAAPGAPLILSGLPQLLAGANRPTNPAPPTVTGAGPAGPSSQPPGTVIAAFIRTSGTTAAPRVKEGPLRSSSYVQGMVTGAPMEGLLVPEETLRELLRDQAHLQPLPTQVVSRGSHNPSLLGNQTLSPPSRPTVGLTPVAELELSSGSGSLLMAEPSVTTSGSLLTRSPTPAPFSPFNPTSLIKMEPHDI
In another assay the target is T3, ELK4 (Homo sapiens, UniProt P28324-2 1-405).
T3 sequence: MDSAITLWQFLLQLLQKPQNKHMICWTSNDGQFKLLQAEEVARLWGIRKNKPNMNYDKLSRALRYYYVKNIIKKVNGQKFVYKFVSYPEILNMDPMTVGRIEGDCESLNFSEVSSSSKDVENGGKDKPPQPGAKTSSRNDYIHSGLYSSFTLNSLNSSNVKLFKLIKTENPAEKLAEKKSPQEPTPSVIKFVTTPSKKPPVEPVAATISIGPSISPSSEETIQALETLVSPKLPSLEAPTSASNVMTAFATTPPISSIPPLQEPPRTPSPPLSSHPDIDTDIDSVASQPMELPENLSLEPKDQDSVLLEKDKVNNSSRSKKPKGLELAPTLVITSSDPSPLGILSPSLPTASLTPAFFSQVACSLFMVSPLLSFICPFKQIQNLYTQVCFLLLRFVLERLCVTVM
The settings on record: protein: recombinant; tags: N-terminal GST; dsDNA, one strand shown. Put shortly:
as §1

The next assay concerns the target T4, ETV2 (Homo sapiens, UniProt O00321 1-342).
T4 sequence: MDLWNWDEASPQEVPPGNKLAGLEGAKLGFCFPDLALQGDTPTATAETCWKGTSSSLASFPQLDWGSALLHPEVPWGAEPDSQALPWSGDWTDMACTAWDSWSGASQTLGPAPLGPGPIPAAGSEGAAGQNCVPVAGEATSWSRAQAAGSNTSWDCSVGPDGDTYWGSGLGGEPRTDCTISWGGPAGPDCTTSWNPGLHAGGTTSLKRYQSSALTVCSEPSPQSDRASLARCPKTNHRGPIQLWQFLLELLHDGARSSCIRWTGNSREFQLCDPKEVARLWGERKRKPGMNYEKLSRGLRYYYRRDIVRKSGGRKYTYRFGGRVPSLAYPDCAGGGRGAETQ
The settings on record: protein: recombinant; tags: N-terminal GST; dsDNA, one strand shown. The procedure, abridged: as §1

The next assay concerns the target T5, ELF3 (Homo sapiens, UniProt P78545 1-371).
T5 sequence: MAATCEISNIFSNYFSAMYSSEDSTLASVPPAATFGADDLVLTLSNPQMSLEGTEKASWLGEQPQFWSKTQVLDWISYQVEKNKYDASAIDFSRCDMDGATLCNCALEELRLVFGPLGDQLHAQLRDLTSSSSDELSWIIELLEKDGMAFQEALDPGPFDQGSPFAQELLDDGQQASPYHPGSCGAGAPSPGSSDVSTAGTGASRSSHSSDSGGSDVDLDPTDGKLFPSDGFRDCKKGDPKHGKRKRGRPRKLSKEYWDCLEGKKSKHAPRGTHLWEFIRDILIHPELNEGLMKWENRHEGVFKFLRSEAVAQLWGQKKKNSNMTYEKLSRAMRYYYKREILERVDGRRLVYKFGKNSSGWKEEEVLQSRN
To be noted: protein: recombinant; tags: N-terminal GST; dsDNA, one strand shown. Put shortly:
as §1

The next assay concerns the target CRX (Homo sapiens, UniProt O43186 1-299). To be noted: protein: recombinant; tags: N-terminal GST; dsDNA, one strand shown. The procedure, abridged: as §1
Another assay addresses ETV1 (Homo sapiens, UniProt P50549 1-477). To be noted: protein: recombinant; tags: N-terminal GST; dsDNA, one strand shown. The procedure, abridged:
as §1

In the next assay the target is T6, ERF (Homo sapiens, UniProt P50548 1-548).
T6 sequence: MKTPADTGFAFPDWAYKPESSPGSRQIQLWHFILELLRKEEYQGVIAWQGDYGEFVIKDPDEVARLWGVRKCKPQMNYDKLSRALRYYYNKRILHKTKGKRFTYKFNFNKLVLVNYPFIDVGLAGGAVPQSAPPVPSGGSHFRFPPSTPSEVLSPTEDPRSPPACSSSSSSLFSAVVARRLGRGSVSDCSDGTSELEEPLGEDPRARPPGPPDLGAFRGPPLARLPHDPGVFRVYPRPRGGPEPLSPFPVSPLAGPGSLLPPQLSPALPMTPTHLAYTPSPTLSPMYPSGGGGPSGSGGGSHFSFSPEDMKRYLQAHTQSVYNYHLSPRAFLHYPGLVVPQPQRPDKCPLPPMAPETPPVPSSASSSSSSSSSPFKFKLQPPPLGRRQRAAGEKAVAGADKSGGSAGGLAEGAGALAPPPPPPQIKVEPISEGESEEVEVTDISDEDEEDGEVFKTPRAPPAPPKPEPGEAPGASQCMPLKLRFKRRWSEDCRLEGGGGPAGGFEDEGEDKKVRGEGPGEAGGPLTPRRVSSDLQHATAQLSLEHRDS
The settings on record: protein: recombinant; tags: N-terminal GST; dsDNA, one strand shown. Put shortly:
as §1

Another assay concerns the target T7, ETV3L (Homo sapiens, UniProt Q6ZN32 1-361).
T7 sequence: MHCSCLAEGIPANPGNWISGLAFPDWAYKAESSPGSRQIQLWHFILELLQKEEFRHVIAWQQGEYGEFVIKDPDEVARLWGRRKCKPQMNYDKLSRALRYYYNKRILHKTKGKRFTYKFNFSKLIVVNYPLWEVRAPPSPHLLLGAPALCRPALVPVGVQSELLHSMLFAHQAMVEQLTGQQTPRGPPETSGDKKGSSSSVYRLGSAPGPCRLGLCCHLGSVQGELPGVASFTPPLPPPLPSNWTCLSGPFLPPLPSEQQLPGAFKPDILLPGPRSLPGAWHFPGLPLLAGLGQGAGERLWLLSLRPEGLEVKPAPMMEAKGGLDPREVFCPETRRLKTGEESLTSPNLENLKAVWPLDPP
The settings on record: protein: recombinant; tags: N-terminal GST; dsDNA, one strand shown. Put shortly: as §1

The target in a further assay is T8, ETS2 (Homo sapiens, UniProt P15036 1-469).
T8 sequence: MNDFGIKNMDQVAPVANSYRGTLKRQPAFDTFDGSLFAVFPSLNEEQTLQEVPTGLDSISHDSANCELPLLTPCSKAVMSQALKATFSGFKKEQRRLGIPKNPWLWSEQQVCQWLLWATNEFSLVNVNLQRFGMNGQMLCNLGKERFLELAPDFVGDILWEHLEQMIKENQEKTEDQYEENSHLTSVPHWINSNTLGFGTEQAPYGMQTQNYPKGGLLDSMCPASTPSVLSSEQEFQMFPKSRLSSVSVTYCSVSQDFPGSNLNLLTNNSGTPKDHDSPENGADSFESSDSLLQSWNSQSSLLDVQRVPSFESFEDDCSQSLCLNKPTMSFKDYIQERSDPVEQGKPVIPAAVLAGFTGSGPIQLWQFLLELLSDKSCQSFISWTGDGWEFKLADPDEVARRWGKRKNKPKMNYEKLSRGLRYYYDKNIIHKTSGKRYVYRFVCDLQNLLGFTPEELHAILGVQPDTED
To be noted: protein: recombinant; tags: N-terminal GST; dsDNA, one strand shown. Put shortly: as §1

A further assay concerns the target T9, SPDEF (Homo sapiens, UniProt O95238 1-335).
T9 sequence: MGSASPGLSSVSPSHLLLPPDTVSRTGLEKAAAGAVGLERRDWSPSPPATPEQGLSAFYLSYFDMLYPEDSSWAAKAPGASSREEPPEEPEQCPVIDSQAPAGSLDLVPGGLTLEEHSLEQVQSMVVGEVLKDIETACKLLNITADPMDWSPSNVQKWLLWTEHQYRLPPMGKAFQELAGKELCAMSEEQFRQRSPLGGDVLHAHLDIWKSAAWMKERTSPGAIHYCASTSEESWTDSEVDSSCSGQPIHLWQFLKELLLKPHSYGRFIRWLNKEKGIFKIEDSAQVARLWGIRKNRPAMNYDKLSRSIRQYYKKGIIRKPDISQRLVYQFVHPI
To be noted: protein: recombinant; tags: N-terminal GST; dsDNA, one strand shown. The procedure, abridged:
as §1

Another assay concerns the target T10, ETV7 (Homo sapiens, UniProt Q9Y603 1-341).
T10 sequence: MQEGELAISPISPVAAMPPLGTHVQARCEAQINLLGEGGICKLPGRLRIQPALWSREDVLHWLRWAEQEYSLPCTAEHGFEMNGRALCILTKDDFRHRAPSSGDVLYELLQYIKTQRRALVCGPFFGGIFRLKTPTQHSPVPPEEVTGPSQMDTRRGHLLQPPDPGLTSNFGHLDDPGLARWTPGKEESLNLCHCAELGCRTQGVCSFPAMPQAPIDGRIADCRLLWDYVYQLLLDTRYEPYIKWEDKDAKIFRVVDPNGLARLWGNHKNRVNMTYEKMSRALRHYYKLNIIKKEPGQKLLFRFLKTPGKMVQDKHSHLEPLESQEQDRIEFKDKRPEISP
The settings on record: protein: recombinant; tags: N-terminal GST; dsDNA, one strand shown. The procedure, abridged:
as §1

In a further assay the target is T11, ELF5 (Homo sapiens, UniProt Q9UKW6-2 1-255).
T11 sequence: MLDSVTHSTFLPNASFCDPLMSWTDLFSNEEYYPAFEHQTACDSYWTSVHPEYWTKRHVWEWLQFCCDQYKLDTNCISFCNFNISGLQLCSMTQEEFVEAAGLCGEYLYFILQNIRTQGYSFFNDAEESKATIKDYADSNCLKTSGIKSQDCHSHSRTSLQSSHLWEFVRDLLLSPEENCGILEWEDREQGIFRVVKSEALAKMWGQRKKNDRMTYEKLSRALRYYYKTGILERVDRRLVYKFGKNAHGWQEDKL
To be noted: protein: recombinant; tags: N-terminal GST; dsDNA, one strand shown. The procedure, abridged: as §1

The next assay deals with T12, ETV3 (Homo sapiens, UniProt P41162-2 1-143).
T12 sequence: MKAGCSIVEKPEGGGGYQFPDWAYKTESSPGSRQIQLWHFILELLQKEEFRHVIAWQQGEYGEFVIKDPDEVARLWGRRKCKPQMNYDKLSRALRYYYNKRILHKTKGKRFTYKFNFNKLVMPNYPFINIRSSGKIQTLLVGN
The settings on record: protein: recombinant; tags: N-terminal GST; dsDNA, one strand shown. Put shortly: as §1

For another assay, the target named is ETV6 (Homo sapiens, UniProt P41212 1-452). The settings on record: protein: recombinant; tags: N-terminal GST; dsDNA, one strand shown. Put shortly:
as §1

Sequence of ETV5 (P41161 whole entry): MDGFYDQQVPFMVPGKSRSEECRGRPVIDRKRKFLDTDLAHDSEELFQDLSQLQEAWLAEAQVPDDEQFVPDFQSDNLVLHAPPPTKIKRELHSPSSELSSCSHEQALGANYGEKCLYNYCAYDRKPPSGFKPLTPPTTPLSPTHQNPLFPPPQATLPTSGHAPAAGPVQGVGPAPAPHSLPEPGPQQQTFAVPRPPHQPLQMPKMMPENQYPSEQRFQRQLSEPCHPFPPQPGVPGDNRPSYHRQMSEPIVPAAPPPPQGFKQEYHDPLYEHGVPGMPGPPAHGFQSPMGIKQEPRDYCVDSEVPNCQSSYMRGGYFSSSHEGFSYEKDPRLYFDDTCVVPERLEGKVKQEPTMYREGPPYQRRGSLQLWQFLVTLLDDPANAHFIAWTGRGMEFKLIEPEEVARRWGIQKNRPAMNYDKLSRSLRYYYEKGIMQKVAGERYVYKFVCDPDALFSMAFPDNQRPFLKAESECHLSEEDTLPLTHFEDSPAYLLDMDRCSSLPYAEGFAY
Sequence of ETV1 (P50549 whole entry): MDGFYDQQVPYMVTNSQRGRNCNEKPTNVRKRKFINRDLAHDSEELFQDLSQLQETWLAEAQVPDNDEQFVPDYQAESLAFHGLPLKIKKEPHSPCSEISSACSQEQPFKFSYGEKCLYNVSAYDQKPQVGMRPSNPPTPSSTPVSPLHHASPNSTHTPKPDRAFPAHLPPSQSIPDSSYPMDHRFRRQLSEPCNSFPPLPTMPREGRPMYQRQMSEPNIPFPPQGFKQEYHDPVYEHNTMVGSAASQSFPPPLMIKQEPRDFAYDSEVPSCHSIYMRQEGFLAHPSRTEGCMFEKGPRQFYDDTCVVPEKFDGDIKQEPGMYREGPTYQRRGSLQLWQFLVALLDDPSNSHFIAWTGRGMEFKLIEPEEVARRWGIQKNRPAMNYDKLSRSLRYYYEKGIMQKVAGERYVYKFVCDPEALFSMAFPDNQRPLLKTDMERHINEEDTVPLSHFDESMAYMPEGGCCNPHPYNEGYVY
Sequence of CRX (O43186 whole entry): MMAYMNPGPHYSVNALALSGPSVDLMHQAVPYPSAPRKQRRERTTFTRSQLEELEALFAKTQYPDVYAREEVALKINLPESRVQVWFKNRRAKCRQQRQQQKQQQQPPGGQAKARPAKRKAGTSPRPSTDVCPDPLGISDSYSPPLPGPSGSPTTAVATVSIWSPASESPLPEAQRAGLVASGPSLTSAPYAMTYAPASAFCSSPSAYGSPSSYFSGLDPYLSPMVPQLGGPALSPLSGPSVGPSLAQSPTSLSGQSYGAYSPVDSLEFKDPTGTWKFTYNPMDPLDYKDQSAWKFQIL
Sequence of ETV6 (P41212 whole entry): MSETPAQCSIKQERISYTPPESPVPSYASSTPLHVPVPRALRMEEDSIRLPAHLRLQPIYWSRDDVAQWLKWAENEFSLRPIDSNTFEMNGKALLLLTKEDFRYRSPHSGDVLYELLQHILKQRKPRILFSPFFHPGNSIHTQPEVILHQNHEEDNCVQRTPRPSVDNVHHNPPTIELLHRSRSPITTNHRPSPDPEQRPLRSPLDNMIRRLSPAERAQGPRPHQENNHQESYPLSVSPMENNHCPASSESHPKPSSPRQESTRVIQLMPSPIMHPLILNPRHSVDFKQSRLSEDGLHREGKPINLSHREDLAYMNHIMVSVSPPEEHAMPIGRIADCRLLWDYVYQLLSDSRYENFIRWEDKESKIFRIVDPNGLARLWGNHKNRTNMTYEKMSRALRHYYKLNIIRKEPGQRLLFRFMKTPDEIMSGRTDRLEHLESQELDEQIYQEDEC

Take ACTATC: the binding signal in the assay with FEV was 1.13 fold enrichment (6-mer frequency, TF over GST control); with ETV5, 1.13 fold enrichment (6-mer frequency, TF over GST control); with HSF1, 1.13 fold enrichment (6-mer frequency, TF over GST control); with SPIC, 1.19 fold enrichment (6-mer frequency, TF over GST control); with ELF4, 1.24 fold enrichment (6-mer frequency, TF over GST control); in the assay with ELK4 it was 1.2 fold enrichment (6-mer frequency, TF over GST control). For the same sequence, the binding signal is 1.32 fold enrichment (6-mer frequency, TF over GST control) with ETV2; 1.22 fold enrichment (6-mer frequency, TF over GST control) in the assay with ELF3; 1.15 fold enrichment (6-mer frequency, TF over GST control) with CRX; 1.15 fold enrichment (6-mer frequency, TF over GST control) with ETV1; 1.21 fold enrichment (6-mer frequency, TF over GST control) with ERF; 1.15 fold enrichment (6-mer frequency, TF over GST control) in the assay with ETV3L. In addition, the binding signal with ETS2 was 1.19 fold enrichment (6-mer frequency, TF over GST control); with SPDEF, 1.18 fold enrichment (6-mer frequency, TF over GST control); with ETV7, 1.19 fold enrichment (6-mer frequency, TF over GST control); in the assay with ELF5, 1.13 fold enrichment (6-mer frequency, TF over GST control); with ETV3 it was 1.13 fold enrichment (6-mer frequency, TF over GST control); with ETV6, 1.1 fold enrichment (6-mer frequency, TF over GST control).

The record behind these values is paper PMC7862700, “An all-to-all approach to the identification of sequence-specific readers for epigenetic DNA modifications on cytosine”.
